The record followed here is the OligoGym collection.
Note: reference of the scale not given here.

One experiment concerns the target C17orf103. In words: pooled miR-30 sensor sort-seq; sequence = guide strand. The conditions noted are these: shRNA.
As for TCTCCTTGACGTACTTCTGGAT, the sensor-assay potency score (higher = more potent) was -0.358.

With ATCTGGGACCTCGGTGTGCTGC, the sensor-assay potency score (higher = more potent) is -1.85. Regarding TTCTCCTTGACGTACTTCTGGA, the sensor-assay potency score (higher = more potent) is -0.93.

On to TCATGACATCCGTTGAGCCGGA, for which the sensor-assay potency score (higher = more potent) was -0.377. Take TAGGCATCTGGGACCTCGGTGT: the sensor-assay potency score (higher = more potent) is -0.272.

A further experiment deals with C17orf48. The description is as above. Conditions: shRNA.
Take TTGAGGACTATTCAGTTCCGTA: the sensor-assay potency score (higher = more potent) was -1.1.

TAGTGTTAAGTTTAGAGTGTGT registered a sensor-assay potency score (higher = more potent) of 0.18. Regarding TTCAATAACTCCTTCTAGGTTG, the sensor-assay potency score (higher = more potent) is -0.121. The same measure, in the same setting: in the case of TGATCTTCTAGAAACTTAGTGT it was 0.0518; in that of TACACTGCTCGTATTTTGGAGA, -0.905. As to TTCTTGTAATTCATAATTCTAT, the sensor-assay potency score (higher = more potent) is -1. Turning to TATACTGTGCATTATATCCATC, the sensor-assay potency score (higher = more potent) is -0.953.

On to TATCTTCATACACTGCTCGTAT, for which the sensor-assay potency score (higher = more potent) was 0.128. For ATCTTCTAGAAACTTAGTGTTA, the sensor-assay potency score (higher = more potent) was -1.09. As for TATGTCTGTAGTATCGCCGCCT, the sensor-assay potency score (higher = more potent) is -0.223. The sequence TTCAACATCATTTTGTCAGGAT came in with a sensor-assay potency score (higher = more potent) of 1.06. Same read-out and setting: in the case of ATCGATGATATCTCCAAGCTGA it was -0.464.

Another experiment deals with C17orf64. The description is as above. The conditions noted are these: shRNA.
TTCATGCCGCTGATGTTGCTGT: the sensor-assay potency score (higher = more potent) is -0.699.

Turning to ATCTTTCTTGACATGGTCCTGG, the sensor-assay potency score (higher = more potent) was -0.00122.

TTAAAGAATCTTTCTTGACATG: the sensor-assay potency score (higher = more potent) is -1.34. As to TTTTTGATAAGGACAATTCTTT, the sensor-assay potency score (higher = more potent) was -0.341.

Turning to TTGGTGTACTTGTAAAGTCGGC, the sensor-assay potency score (higher = more potent) is -0.519.

As for TTCCTTTATCCTCTTCCTCTTG, the sensor-assay potency score (higher = more potent) is -0.925. Still for that read-out and setting: in the case of TCTTTCTTGACATGGTCCTGGG it was -0.903; in that of TTGGGCAGACTGTCTTCCCGGT, -0.108; in that of TGTACTTGTAAAGTCGGCGAAG, -0.717. On the same count and under the same terms, the result for TTGAGTTTTGGTTTTTGAGAAA reads -0.844; that for TTTATTCCTAATTAAGACCTGA, 0.154. On the same count and under the same terms, the result for TTTCTTGACATGGTCCTGGGAT reads -0.0819.

The next experiment has as its target C17orf71. The description is as above. Conditions: shRNA.
With TTGATGCTTCCAGAACTCGTGT, the sensor-assay potency score (higher = more potent) is -0.713. Still for that read-out and setting: the result for TTGACTGGTAGGCACTGTGGGC reads -0.647; that for TACTTGACCATGAACTTCTGGA, 0.427.

TTTGCCAACTGGACAATCCTTA yielded a sensor-assay potency score (higher = more potent) of 0.137. In turn, TTTCTTGCTTAGAACTAGCTCC showed a sensor-assay potency score (higher = more potent) of 0.179. On the same count and under the same terms, the result for TTAGCTTCCAGTCTTTGCCAAC reads -1.08. As for TCATCTTCAGCTCTAGTCCTGA, the sensor-assay potency score (higher = more potent) was -0.0647.

For TTCCACAACACTTTTCTTCCAG, the sensor-assay potency score (higher = more potent) turned out to be 0.741. Turning to TTGTGTCTAAGTCTCCTTCATC, the sensor-assay potency score (higher = more potent) was -0.792.

With TTTAAGTTTATCAGCATCCGAA, the sensor-assay potency score (higher = more potent) is -0.269.

As for TATTGTGATATAGCACAGGCGG, the sensor-assay potency score (higher = more potent) is -1.08.
